Screening results (PubChem BioAssay)
Rows were chosen to be rich in hits. Some 3.5% of all compounds tested hit in one or more screens of this group.
MITF inh = MITF inhibitors, primary screen, biochemical, AlphaScreen, human. Microphthalmia-associated transcription factor (Homo sapiens), O75030. AlphaScreen MITF homodimerization, bead proximity signal. inhibition, % at 2.6 µM. 650,000 compounds, 0.91% hits; in the data active means inhibition above about 50%;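 further: 0% = vehicle wells with protein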
FBW7 act = FBW7 E3 ligase activators, primary screen, biochemical, AlphaScreen, human; F-box/WD repeat-containing protein 7 (Homo sapiens), Q969H0; AlphaScreen FBW7–phospho-cyclin E peptide binding, activator screen; normalized activity (activation), % at 26.1 µM; 650,000 compounds, 0.13% hits; AID 1259310, 2017; in the data active means normalized activity above about 1.9%;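 further: purified mutant Fbw7 with reduced substrate affinity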
Target sequence (Q969H0 whole entry, looked up): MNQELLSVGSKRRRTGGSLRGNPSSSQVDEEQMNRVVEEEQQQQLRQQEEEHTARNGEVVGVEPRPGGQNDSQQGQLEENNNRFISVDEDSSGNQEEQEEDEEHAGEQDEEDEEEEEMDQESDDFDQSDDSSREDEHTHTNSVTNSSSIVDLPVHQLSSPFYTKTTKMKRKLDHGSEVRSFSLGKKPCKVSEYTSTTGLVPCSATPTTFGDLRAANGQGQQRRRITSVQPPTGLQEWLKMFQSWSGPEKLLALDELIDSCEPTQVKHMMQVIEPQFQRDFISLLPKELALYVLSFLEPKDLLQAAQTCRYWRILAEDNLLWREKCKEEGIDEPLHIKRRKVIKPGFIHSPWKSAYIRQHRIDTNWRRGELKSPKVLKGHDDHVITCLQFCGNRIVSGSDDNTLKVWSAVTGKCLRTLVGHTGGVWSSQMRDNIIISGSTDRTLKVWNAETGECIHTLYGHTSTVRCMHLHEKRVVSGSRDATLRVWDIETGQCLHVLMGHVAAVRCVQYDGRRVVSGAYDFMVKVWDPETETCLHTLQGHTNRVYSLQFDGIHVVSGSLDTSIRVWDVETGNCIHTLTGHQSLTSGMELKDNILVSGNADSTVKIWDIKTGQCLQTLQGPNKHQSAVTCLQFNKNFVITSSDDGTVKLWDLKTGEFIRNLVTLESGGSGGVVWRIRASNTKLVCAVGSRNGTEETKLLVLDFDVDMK
TEAD-YAP inh = TEAD-YAP interaction inhibition, primary screen, TEAD-YAP interaction inhibitor project, luminescence, HEK-TIYL cells. TEAD-Gal4/YAP UAS-luciferase luminescence. inhibition, % at 9.12 µM. 640,000 compounds, 1.4% hits. AID 1259422, 2018; in the data active means inhibition above about 32%;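 further: 0% = median of test compound wells and 100% = reference inhibitor wells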
GPR151 activ = activators of human GPR151, primary screen, cell-based, PathHunter beta-arrestin, luminescence; PathHunter beta-arrestin GPR151 cells; activation, % at 11.2 µM; 650,000 compounds, 1% hits; in the data active means activation above about 4.9%;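 further: 0% = median of compound wells and 100% = cells with positive control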
An asterisk follows results filed as active.

SMILES | MITF inh | FBW7 act | TEAD-YAP inh | GPR151 activ
CC(=O)/C=C/n1c(=S)oc2ccccc21 | 7 | 0 | 57* | -1
Cc1ccc(-n2ncc3c(Oc4ccc(F)cc4)ncnc32)cc1 | -1 | 0 | 58* | 0
O=C(CN(C(=O)Cn1nnc2ccccc21)C1CCCCC1)NCC1CCCO1 (stereo not given) | -1 | 0 | 1 | 2
Cc1ccc(NC(=O)/C(=C\c2ccc([N+](=O)[O-])cc2)NC(=O)c2ccccc2Br)c(C)c1 | 4 | 0 | -5 | 0
Cn1c(Nc2nc(NCc3nc4ccccc4[nH]3)c3ncn(C4CCCCC4)c3n2)nc2ccccc21 | -9 | 0 | 34* | -2
O=C(CN1C(=O)c2ccccc2C1=O)Oc1c(-c2ccccc2)oc2ccccc2c1=O | -6 | 0 | -29 | 0
Oc1c(CN2CCCCC2)ccc2cccnc12 | 105* | 0 | 46* | -2
COc1ccccc1NC(=O)c1ccccc1NC(=O)c1ccccc1 | 15 | 2 | 9 | 0
COc1ccc(CCNC(=O)CCCCCn2c(SCC(=O)NCc3ccco3)nc3cc4c(cc3c2=O)OCO4)cc1OC | -12 | 0 | -10 | 0
O=C(/C(Br)=C/Nc1ccc(F)cc1)C(F)(F)F | 2 | 0 | -6 | 1
CCOC(=O)c1cnc(SCc2cccc(F)c2)nc1N | -5 | 0 | -75 | 0
COC(=O)c1cc(C(=O)NCc2ccccc2Cl)cc([N+](=O)[O-])c1 | -1 | 0 | 0 | 0
CCOc1cc(NC(=O)c2ccccn2)c(OCC)cc1NC(=O)CC | -7 | 0 | -3 | 0
CCOC(=O)c1sc2nc(SCC(=O)NC3CCCCC3)n(Cc3ccc(C)cc3)c(=O)c2c1C | 3 | 0 | 3 | 0
CCOCCCNC(=O)/C(C#N)=C/c1c(Oc2ccccc2C)nc2c(C)cccn2c1=O | 4 | 0 | 32* | 0
Cc1csc(NC(=O)CSc2nnc(-c3ccccn3)n2-c2ccccc2Cl)n1 | -3 | 0 | 62* | 0
COC(=O)c1sc2cc([N+](=O)[O-])cc(Sc3ccccc3)c2c1N | -1 | 0 | 1 | 0
Cc1cc(C(=O)N/N=C/c2ccccc2O)n[nH]1 | 28 | 0 | -45 | 2
O=C(/C=C/c1ccco1)NNc1ccc2ccccc2n1 | 10 | 0 | -10 | 0
Cc1ccc(NC(=O)CCOc2ccccc2)cc1Cl | 10 | 2.4* | -23 | 0
Cc1nc2c(c(C)nn2C(C)(C)C)c(C)c1CCC(=O)O | 6 | 0 | 1 | 0
CCCNc1nc(Nc2ccncc2)nc2c1ncn2-c1ccccc1 | 14 | 0 | 43* | -2
CCN(CC)C(=O)CSc1nc2n[nH]c(C)c2c(=N)n1-c1cccc(OC)c1 | 8 | 0 | 44* | 1
CSc1ccc(/C=N\NC(=O)c2ccccn2)cc1 | 11 | 1 | 49* | -7
CN(C)c1ccc(/C=c2\sc3nc4ccccc4n3c2=O)cc1 | -10 | 0 | 74* | -1
SMILES | MITF inh | FBW7 act | TEAD-YAP inh | GPR151 activ
CCN(CC)C(=O)C1CCCN(c2nc(NCCCN3CCCC3=O)c3ncn(CCN4CCCC4=O)c3n2)C1 (stereo not given) | 3 | 0 | -1 | -2
COc1cccc(OCCCn2cnc3ccccc3c2=O)c1 | 5 | 0 | -35 | 1
CCOC(=O)CNC(=O)N1CCc2nc(-c3cccnc3)nc(N3CCCCCC3)c2C1 | 13 | 0 | 4 | 2
O=C(O)c1ccc2c(c1)C1C=CCC1C(c1cccc3ccccc13)N2 (stereo not given) | 23 | 0 | 49* | 0
Cc1ccc(NC(=O)CCC(=O)OC2CCC(C(C)(C)C)CC2)cc1 (stereo not given) | -13 | 0 | 5 | 0
COc1cccc(/C=N\Nc2ncccc2[N+](=O)[O-])c1O | 4 | -1 | 64* | -4
Cc1cccc(-n2cc(-c3cc4ccccc4oc3=O)[nH]c2=S)c1 | 6 | 0 | 81* | -1
NC1=NC(=O)C(CC(=O)Nc2ccc(NC(=O)CC3SC(N)=NC3=O)cc2)S1 (stereo not given) | 55* | 0 | 4 | 0
COC(=O)CN1C(=S)N(C)C(=O)/C1=C/c1cc(OC)c(O)c(OC)c1 | 27 | 0 | 46* | 2
O=C(Nc1ccc(-c2nc3cccnc3s2)cc1)C1CC1 | 10 | 0 | 75* | -4
CCCCOc1ccc(C(C)NC(=O)CC2Sc3ccccc3NC2=O)cc1 (stereo not given) | 5 | 0 | -1 | -1
COc1cc(C(=O)/C=C/c2ccc(OCC(N)=O)cc2)cc(OC)c1OC | 14 | 2.0* | -1 | 0
O=C(c1ccccc1C(=O)N1CCc2ccccc21)N1CCc2ccccc21 | 3 | 0 | 11 | 0
O=C(CN1CCOCC1)Nc1sc2c(c1C(=O)c1ccccc1)CCCC2 | -8 | 0 | 7 | 0
Oc1c(Cl)cc(Cl)cc1/C=N/Nc1nc2ccccc2[nH]1 | -22 | 0 | 61* | 0
CCOC(=O)c1c(C)[nH]c(C(=O)N/N=C\c2ccccc2O)c1C | -1 | 0 | 35* | 0
O=C(N/N=C/c1ccc(O)c(O)c1O)c1cccs1 | 54* | -1 | -44 | -3
Oc1c(C(c2ccccc2Cl)N2CCCCC2)ccc2cccnc12 (stereo not given) | 26 | -1 | 87* | -1
Cc1ccc(NC(=O)c2ccc(Br)o2)cc1C | -4 | 0 | -46 | 0
Cc1ccc(N2CN=c3s/c(=C4\C(=O)Nc5ccc(C)cc54)c(=O)n3C2)cc1 | 12 | 0 | 5 | 2
COc1ccc(C2=CC(c3cc(OC)ccc3OC)n3ncnc3N2)cc1 (stereo not given) | 0 | 0 | 50* | -1
COc1cccc(C2=CC(c3cc(OC)ccc3OC)n3ncnc3N2)c1 (stereo not given) | 24 | 0 | 50* | 0
CN(C)c1ncc(/C=C2/C(=O)NC(=O)N(Cc3ccco3)C2=O)cn1 | 79* | 0 | -7 | 1
Cc1ccc(-c2ccc(S(=O)(=O)N3CCOCC3)cc2)cc1 | 3 | 1 | 2 | 2
COc1ccc(-c2csc(NC(=O)c3cc(Cl)ccc3[N+](=O)[O-])n2)cc1C | 19 | 0 | 53* | 0
SMILES | MITF inh | FBW7 act | TEAD-YAP inh | GPR151 activ
c1cc(-n2cnc(N3CCOCC3)n2)ccc1Nc1ncc2ccc(-c3cn[nH]n3)cc2n1 | 20 | 0 | 68* | -1
COc1cccc(C(=O)Oc2coc(CSc3nnc(NC(C)=O)s3)cc2=O)c1 | -5 | 0 | -2 | -1
Cc1cc(C)c2nc(SCC(=O)N3CC(=O)Nc4ccccc43)c(C#N)cc2c1 | -2 | 0 | 54* | 1
Cc1ccccc1C(=O)Nc1noc2ccccc12 | -2 | 0 | 43* | -12
CC(C)Cc1cc(C(=O)Nc2cccc(O)c2)no1 | 5 | 0 | 87* | -1
C(=N\Nc1ccc2ccccc2n1)/c1cccs1 | 1 | 0 | 60* | -2
NC(=O)c1ccccc1Nc1cc(NC(=O)Cc2ccc3c(c2)OCO3)ncc1Cl | 11 | 0 | 70* | 0
